Assay results from PubChem BioAssay AID1224921 (Broad Institute, 2016).
Among all 1,400 compounds or so, about 350 (25%) were called active. About 2% were inconclusive and are not listed. No rule for the calls is given here. Only a sample is shown. Potency and affinity values are given separately.

assay: C. difficile growth inhibition, confirmation, 4-point retest (AID 1224921); conditions: Clostridioides difficile clinical isolate growth, OD600, 24 h, stronger effect = lower value; at 30 µM unless noted;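 also: plate controls were DMSO wells for no effect and levofloxacin 16 µg/mL wells for full effect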

Max activity, inactive:
C[C@H](CO)N1C[C@H](C)[C@@H](CN(C)C(=O)Nc2ccc3c(c2)OCO3)Oc2cc(C#Cc3cccnc3)ccc2S1(=O)=O -15.3% [at 8 µM]
O=C(N[C@H]1CC[C@@H](CCNS(=O)(=O)Cc2ccccc2)O[C@@H]1CO)c1ccc2c(c1)OCO2 16.7%
CN(C)C(=O)C[C@@H]1CC[C@H](NC(=O)c2ccc(F)cc2)[C@H](CO)O1 -7.24% [at 1.95 µM]
C[C@@H](NC(=O)C[C@@H]1C=C[C@@H](NC(=O)C2CCC2)[C@H](CO)O1)c1ccccc1 -14.9%
COc1ccc(C(=O)Nc2ccc3c(c2)OC[C@@H](C)N(C(=O)C2CC2)C[C@@H](C)[C@H](OC)CN(C)C3=O)cc1 3.99% [at 35 µM]
CO[C@H]1CN(C)C(=O)c2ccc(NC(=O)c3ccccc3F)cc2OC[C@H](C)N(CC2CC2)C[C@H]1C -14.6% [at 1.95 µM]
C[C@@H]1CN([C@@H](C)CO)C(=O)Cc2cc(NS(C)(=O)=O)ccc2O[C@@H]1CN(C)Cc1ccc(-c2ccccc2)cc1 21.7%
CNC[C@@H]1Oc2cc(-c3ccccc3F)ccc2S(=O)(=O)N([C@H](C)CO)C[C@H]1C 24.6%
CN(C)C(=O)C[C@@H]1CC[C@H](NC(=O)c2ccc(F)cc2)[C@@H](CO)O1 5.78% [at 8 µM]
O=C(Cc1ccncc1)NCC[C@H]1CC[C@H](NC(=O)C2CCC2)[C@@H](CO)O1 -8.1% [at 35 µM]
O=C(Cc1ccncc1)NCC[C@@H]1CC[C@H](NC(=O)C2CCC2)[C@@H](CO)O1 -11.9% [at 0.5 µM]
O=C(Cc1ccncc1)NCC[C@H]1CC[C@H](NC(=O)C2CCC2)[C@H](CO)O1 -8.69% [at 1.95 µM]
COc1ccc(-c2ccc3c(c2)O[C@H](CN(C)Cc2cccnc2)[C@@H](C)CN([C@H](C)CO)S3(=O)=O)cc1 25.8%
C[C@@H]1CN([C@H](C)CO)C(=O)Cc2cc(NC(=O)c3ccncc3)ccc2O[C@H]1CN(C)Cc1ccc(Cl)c(Cl)c1 5.9% [at 35 µM]
O=C(N[C@@H]1C=C[C@H](CC(=O)N2CCOCC2)O[C@@H]1CO)c1cccc(F)c1 9.1% [at 8 µM]
CCCC(=O)Nc1ccc2c(c1)C(=O)N(C)C[C@H](OC)[C@@H](C)CN(CC1CCOCC1)[C@H](C)CO2 -10.3%
O=C(C[C@H]1C[C@H]2c3cc(NS(=O)(=O)c4ccc(F)cc4)ccc3O[C@H]2[C@H](CO)O1)NCc1ccc(-c2ccccc2)cc1 -6.35% [at 1.95 µM]
COCC(=O)N1[C@@H]2c3ccc(-c4ccncc4)c(=O)n3C[C@@H]2[C@@H](CO)[C@@H]1C(=O)Nc1ccccc1 -4.68% [at 0.5 µM]
C[C@H](NC(=O)C[C@@H]1C[C@@H]2c3cc(NC(=O)NC4CCCCC4)ccc3O[C@@H]2[C@H](CO)O1)c1ccccc1 -12.5% [at 1.95 µM]
C[C@@H]1CN([C@H](C)CO)C(=O)Cc2cc(N(C)C)ccc2O[C@@H]1CN(C)Cc1ccc(Oc2ccccc2)cc1 27.6% [at 35 µM]
C[C@@H]1CN([C@@H](C)CO)C(=O)Cc2cc(N(C)C)ccc2O[C@@H]1CN(C)Cc1ccc(Oc2ccccc2)cc1 32.7%
C[C@H](CO)N1C[C@H](C)[C@@H](CN(C)Cc2ccc(C(F)(F)F)cc2)Oc2ccc(N(C)C)cc2CC1=O 14% [at 8 µM]
C[C@H](CO)N1C[C@H](C)[C@@H](CN(C)Cc2ccccc2)Oc2ccc(N(C)C)cc2CC1=O 18.1%
C[C@@H]1CN([C@@H](C)CO)C(=O)Cc2cc(NC(=O)C3CC3)ccc2O[C@@H]1CN(C)Cc1ccc(Oc2ccccc2)cc1 32.9%
C[C@@H]1CN([C@H](C)CO)C(=O)Cc2cc(N(C)C)ccc2O[C@@H]1CN(C)Cc1ccc(-c2ccccc2)cc1 13.4% [at 8 µM]
C[C@@H]1CN([C@H](C)CO)S(=O)(=O)c2ccc(C#Cc3ccccc3)cc2O[C@H]1CN(C)C(=O)Nc1ccccc1 8.1% [at 8 µM]
C[C@H](CO)N1C[C@H](C)[C@@H](CN(C)CC2CC2)Oc2cc(-c3ccc(F)cc3)ccc2S1(=O)=O 38%
CN(C)CC(=O)N1[C@H](C#N)[C@H](c2ccc(C#CC3CCCCC3)cc2)[C@@H]1CO 14.2% [at 8 µM]
CN(C)CC(=O)N1[C@@H](C#N)[C@H](c2ccc(C#CC3CCCCC3)cc2)[C@@H]1CO 22.7% [at 8 µM]
N#C[C@H]1[C@@H](c2ccc(C#CC3CCCCC3)cc2)[C@@H](CO)N1S(=O)(=O)c1ccccc1 31.9% [at 8 µM]
CCCC#Cc1ccc([C@H]2[C@@H](CO)N(C(=O)C3CCCCC3)[C@H]2C#N)cc1 25.3% [at 8 µM]
Cc1ccccc1S(=O)(=O)N1[C@H](C#N)[C@@H](c2ccc(C#CC3CC3)cc2)[C@@H]1CO 26.6% [at 7.5 µM]
N#C[C@H]1[C@@H](c2ccc(C#CC3CCCC3)cc2)[C@@H](CO)N1S(=O)(=O)Cc1ccccc1 29.9% [at 8 µM]
CCCC(=O)Nc1ccc2c(c1)C(=O)N(C)C[C@@H](OC)[C@H](C)CN(CC1CCOCC1)[C@H](C)CO2 -10.1%
CCC(=O)N[C@@H]1C=C[C@H](CC(=O)OC)O[C@H]1CO -12.4%
CN1CCN(C(=O)C[C@H]2C[C@H]3c4cc(NC(=O)Cc5ccncc5)ccc4O[C@H]3[C@H](CO)O2)CC1 13.8%
C[C@H](CO)N1C[C@H](C)[C@H](CN(C)Cc2ccc(C(F)(F)F)cc2)OCCCC[C@H](C)Oc2ccc(NC(=O)CCCN(C)C)cc2C1=O 31.1%
C[C@@H]1CN([C@@H](C)CO)C(=O)c2cc(/C=C/c3ccccc3)cnc2O[C@H]1CN(C)C(=O)NC1CCCCC1 -30.5% [at 8 µM]
